Records with an inconclusive call do not appear. Values without a mark were called inactive.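 Rule for the calls: active = every repeat run fits a falling-signal curve with half-maximal potency within ten times top tested dose; inconclusive = runs disagree, or flat moderate drop, or poor fit; inactive = every run inactive, including signal moving upward.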
Assay: ADP-Glo luciferase signal interference – biochemical, luminescence, cherry-picked samples, set 2, artefact control for CDK5 inhibitor project, dose response (AID 504546);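 note: 0% = DMSO wells and -100% = wells lacking ADP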
Conditions: ADP-Glo detection reagent counter screen, 5 uM ADP; series mostly up to 30 µM; activity change, negative = inhibition: at the top concentration

Structure (SMILES) | activity change, negative = inhibition [%]
Clc1ccc(N/N=C/c2ccncc2)cc1Cl | -12.5
Oc1ccc(/C=N/Nc2ccc(C(F)(F)F)cn2)cc1 | -9.1
CC(C)n1cnc2c(Nc3cccc(Cl)c3)nc(NCCCO)nc21 | -8.77
COc1ccc2nc3c(cc2c1)c(NC(=O)c1cccs1)nn3CC(C)C | -13
COc1cc(OC)c(C(=O)N2CCN(c3ccccn3)CC2)cc1OC | 7.42
Clc1cncc(Cl)c1N/N=C/c1ccncc1 | -4.29
Cc1nc(Nc2ccccc2)sc1C(=O)c1ccccc1 | 1.1
Nc1cc2c(cc1[N+](=O)[O-])-c1ccccc1C2=NO | -0.261
Cc1ccc2nc(NCc3ccccc3)c(C#N)cc2c1 | 16.2
Oc1cc2c(cc1O)C1c3ccc(O)c(O)c3OCC1(O)C2 (stereo unspecified) | -5.27
Cc1nn(-c2ccc(Cl)cn2)c2c1C(=O)CC(C)(C)C2Br (stereo unspecified) | 1.63
COc1ccc(Nc2nccc(-c3cccc(N)c3)n2)cc1 | -4.84
O=C(O)CCC(=O)NCCn1c(-c2ccccc2)csc1=Nc1ccccc1 | -3.75
CC(C)(C)C(=O)c1sc(Nc2ccccc2)nc1N | 13.1
CC(C)C[C@H](CO)Nc1nc(N(C)c2cccc(Cl)c2)c2ncn(C(C)C)c2n1 | 14.8
Fc1ccccc1/C=N/Nc1ncnc2nc[nH]c12 | 3.58
CC(C)n1cnc2c(Nc3cccc(Cl)c3)nc(N(CCO)CCCO)nc21 | 3.17
CNS(=O)(=O)c1ccc2c3c(cccc13)C(=O)N2 | 16.5

Structure (SMILES) | activity change, negative = inhibition [%]
Cc1cc(-c2nsc(=O)o2)c(S(C)(=O)=O)s1 | 2.16
Clc1cnc(N/N=C/c2ccncc2)c(Cl)c1 | -11.8
CCCn1c(NC(=O)c2cccc(S(=O)(=O)N3CCCC3)c2)nc2ccccc21 | 13.4
CCNc1nc(N)nc(-c2cc(Cl)ccc2O)n1 | -11.2
Oc1ccc(/C=N/Nc2nccnc2Cl)c(O)c1 | -6.66
CC(C)C[C@H](CO)Nc1nc(Nc2cccc(Cl)c2)c2ncn(C(C)C)c2n1 | -0.074
O=C1NCCCc2c1oc1ccc(O)cc21 | 16.1
Nc1nc(Nc2cccc(Cl)c2)nc(NCCO)c1[N+](=O)[O-] | 16.8
O=c1c(O)c(-c2ccc(O)c(O)c2)oc2cc(O)ccc12 | 15.9
CCc1ncc(/C=C2\C(=O)Nc3ccccc32)[nH]1 | 6.92
O=C(Nc1csc(Cc2c(Cl)cccc2Cl)n1)NN1CCOCC1 | -9.64
C=CC(=O)Nc1ccc(Nc2nc(NC3CCC(N(C)C)CC3)nc3c2ncn3C(C)C)cc1 (stereo unspecified) | 7.33
COc1ccc(Nc2nc(N)c(C(=O)c3ccc(OC)cc3)s2)cc1 | -7.71
NC(=O)c1cc([N+](=O)[O-])c(Cl)cc1NCc1cccnc1 | 3.23
COc1cc(C(=O)N2CCN(c3ccccn3)CC2)cc(OC)c1OC | -10.2
Cc1ncc(CO)c(/C=N/Nc2ccc(C(F)(F)F)cn2)c1O | 5.08
COc1ccc(C(=O)c2sc(NC(C)C)nc2N)cc1OC | -11
Cc1cc(C)c2nc(C(F)(F)F)c(C#N)c(N)c2c1 | 0.162

Source: PubChem BioAssay AID504546 (Broad Institute, 2011)
